These results are taken from PubChem BioAssay AID651602 (The Scripps Research Institute Molecular Screening Center, 2012).

The campaign covered roughly 360,000 compounds. About 950 (0.26%) were called active. What follows is part of a selection rich in actives, with near analogues and random picks from the rest. A number with no mark means an inactive call. No stated cut-off is given here; in the data, active means inhibition above about 11%; inactive means the rest.

Broadly, the inhibition is the change of the read-out against control, counted positive when it falls.

The nature of this assay: growth loss of phage-infected E. coli, primary screen, RecBCD inhibitor project, absorbance, with phage, HTS (AID 651602). To be noted: at 11.9 µM, hits give high values.
As for `CN[C@H]1C[C@H]2c3[nH]c4c(-c5ccccc5)cccc4c3CCN2C(=O)[C@H]1[C@H](C)O`, the inhibition is 1.58%.

Turning to `Cc1cccc(-c2cnc(C(O)c3cc(C)cc(C)c3)[nH]2)c1` (stereo not drawn), the inhibition was 9.2%. Take `ON=C1/C(=N\O)CC2(C/C1=N/O)OCCO2`: the inhibition was 13.7% (active).

`Cc1ccc(/C=N/NC(=O)C(NC(=O)c2ccccc2)c2n[nH]c(=O)c3ccccc23)cc1` (stereo not drawn): the inhibition is 1.99%. For `O=C(COc1ccc(F)cc1Br)NCC1COc2ccccc2O1` (stereo not drawn) the value was 1.96%. `CCn1cc(S(=O)(=O)c2cccc(C)c2)c(=O)c2cc(F)c(N3CCN(C)CC3)cc21`: the inhibition is 0.96%. Regarding `COc1ccccc1C(=O)N1O[C@]23C=C[C@]14C[C@@H](O)CC[C@]4(C)C2CC[C@]1(C)[C@@H]([C@H](C)/C=C/[C@H](C)C(C)C)CC[C@H]13` (stereo partly drawn), the inhibition was 3.99%. For the compound `N#Cc1cccc(C(=O)NCC2CCN(C(=O)C(=O)c3cc4ccccc4o3)CC2)c1`, the inhibition is 1.78%. The figure for `COc1ccc(N(CC(=O)NC2CCCCC2)S(=O)(=O)c2c(C)[nH]c(=O)[nH]c2=O)cc1` is -1.14%; for `CN(C)Cc1c(C(=O)N/N=C/c2ccccc2OCc2ccc(F)cc2)nnn1-c1nonc1N` it is -5.79%.

Take `COC(=O)c1c(-c2ccc(OC)cc2)c2c(c3c4ccccc4n(S(=O)(=O)c4ccc(C)cc4)c13)C(=O)N(C)C2`: the inhibition was 1.94%. The figure for `COC(=O)N/N=C/c1c[n+]([O-])c2ccccc2[n+]1[O-]` is 37.5% (active). With `COc1ccc(OC)c(Cc2cnc3nc(N)nc(N)c3c2C)c1`, the inhibition is 82.4% (active). Take `CC(C)(C)C(=O)Nc1c(Br)c(C2CC2)nn1-c1ccccc1`: the inhibition is 97.8% (active). With `CCOC(=O)c1ccc(NC(=O)CS(=O)(=O)c2cn(CC)c3ccccc23)cc1`, the inhibition was 0.46%.

On to `COC(=O)[C@]12C[C@H](CC(=O)NCc3ccccc3)C(=O)N(CCC3=CCCCC3)C1=C[C@H](C(C)(C)C)O[C@@H]2C`, for which the inhibition is 1.16%. The figure for `Brc1ccc(COCCc2cn(Cc3ccccc3)c3ccccc23)cc1` is 2.34%. The figure for `CCCCNC(=O)c1cn(CC)c2cc(N3CCN(C(=O)c4ccco4)CC3)c(F)cc2c1=O` is 1.02%; for `CC(=O)N(O)CCCCCNC(=O)CCC(=O)N(O)CCCCCNC(=O)CCC(=O)N(O)CCCCCNC(=O)CCC(=O)O` it is 11.2% (active); for `Cc1cn([C@H]2C[C@H](O)[C@@H](/C=C/C(=O)NCCCc3ccccc3)O2)c(=O)[nH]c1=O` it is 3.27%.

On to `Cc1cccc(NC(=O)c2ccc([N+](=O)[O-])o2)c1`, for which the inhibition is 14.2% (active). Regarding `CN(C)[C@@H]1C(=O)C(C(N)=O)=C(O)[C@@]2(O)C(=O)C3=C(O)c4c(O)ccc(Cl)c4[C@@H](O)[C@H]3C[C@@H]12`, the inhibition is 102% (active). The figure for `CCn1cc(C(=O)NCCC(=O)NCCO)c(=O)c2cc3c(cc21)OCO3` is 0.08%; for `COc1cccc(NC(=O)N(C)C[C@@H]2OCc3cn(nn3)CCCC(=O)N([C@@H](C)CO)C[C@H]2C)c1` it is 1.68%. The figure for `O=C(CSc1ccc(-c2ccc(-n3cccn3)cc2)nn1)Nc1ccc([N+](=O)[O-])cc1` is -0.99%; for `COc1ccc(OC)c(NC(=O)CCN2CCC(C)CC2)c1` it is -0.47%.

Consider `Cc1cc(NCCc2c[nH]c3ccccc23)ccc1Oc1cccnc1`, for which the inhibition was 1.27%. Regarding `CCCCCCCCN1C(=O)[C@@H](CC(=O)NCCCC)C[C@@]2(C(=O)OC)C1=C[C@H](C(C)(C)C)O[C@@H]2C`, the inhibition was 3.8%. The figure for `C=CC[C@]12C[C@@]3(O[C@H](c4ccc(C(F)(F)F)cc4)N=C3C[C@H](c3ccc(OC)cc3)[C@H]1C)N(C1CCN(Cc3ccccc3)CC1)C2=O` is 6.28%; for `N#Cc1ccc(OCCCN2CCC(C(O)(c3ccccc3)c3ccccc3)CC2)c(F)c1` it is 0.63%; for `CC(=O)NC(c1cccs1)c1cc(Br)c2cccnc2c1O` (stereo not drawn) it is 18.8% (active). On to `COc1ccc2[nH]c(C)c(CCN(Cc3cccs3)C(=S)Nc3ccccc3OC)c2c1`, for which the inhibition is 1.75%. As for `COC(=O)c1cc2c(c3c4ccccc4n(S(=O)(=O)c4cccc(C)c4)c13)C(=O)N(Cc1ccccc1)C2`, the inhibition was 5.66%. Take `COC(=O)C1=C(C(=O)OC)C2C=C(C(C)C)C1C(=O)C2(C)O` (stereo not drawn): the inhibition was 3.33%. For `NC(=O)NCCCC(=O)O` the value was 3.55%; for `COc1ccccc1CCn1cnc(-c2ccccc2)c1C(C)C`, 1.47%. The figure for `CC(C)CNc1cccc2c1S(=O)(=O)N[C@H](CC(C)C)CO2` is 2%; for `Nc1ncnc2c1ncn2C1OC(CO)CC1O` (stereo not drawn) it is 3.4%.

As for `O=C(NN=Cc1ccccc1O)NN=Cc1ccccc1O`, the inhibition is 12.4% (active). The figure for `COc1cccc(CNC(=O)[C@H]2CCCN2C(=O)[C@H]2CCCN2C(=O)c2cc(F)cc(F)c2)c1` is 0.85%; for `Cc1cccc(NC(=O)CCn2c(=O)oc3ccccc32)c1` it is 0.64%. Turning to `C=CC1=CCN(S(=O)(=O)C(C)(C)C)[C@@H]1CCO`, the inhibition was 1.03%.

As for `CCCCC(=O)NC(c1ccc(OC)c(OC)c1)c1ccc2cccnc2c1O` (stereo not drawn), the inhibition is 21.1% (active). The figure for `CN1C(=O)C2CC(O)C(SC3CC4C(=O)N(C)C(=O)C4CC3O)CC2C1=O` (stereo not drawn) is 5.11%; for `CCOC(=O)C1=C(CSc2nnnn2C)N(C)C(=O)NC1c1ccccc1` (stereo not drawn) it is 3.2%; for `COc1ccc(-c2ccc3c(n2)CCCN3S(=O)(=O)c2ccc(C)cc2)cc1` it is 4.42%. Consider `Nc1ncnc2c1ncn2[C@@H]1O[C@H](C(=O)N[C@@H](CCc2ccccc2)C(=O)N2CCCN(Cc3cccs3)CC2)[C@@H](O)[C@H]1O`, for which the inhibition is 2.53%. The figure for `COC(=O)[C@]12C[C@H](CC(=O)NCc3cccc(C(F)(F)F)c3)C(=O)N(Cc3ccc4c(c3)OCO4)C1=C[C@H](COCc1ccccc1)O[C@@H]2C` is 2.25%.
